Inconclusive results are not listed. A call without a number means that no potency is given here. Active and inactive are the calls of the source. Unless noted, the call rests on the fitted dose curve; in most records, active means well fitted curve in the direction sought with a large enough effect; inconclusive means small, poorly fitted or top-dose-only effect, or another doubt; inactive means no such curve, though single readings can be large; an effect the other way counts as inactive or inconclusive.
What was measured:
[1] = qHTS for Inhibitors of Plasmodium falciparum (DD2) proliferation (AID 504314);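 further: parasite DNA measured by SYBR Green fluorescence after red cell lysis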
Method in brief: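 SYBR Green DNA-fluorescence growth assay: infected RBCs at 0.3% parasitemia, 2.5% hematocrit, 72 h compound exposure, 37C, 5% CO2; overnight lysis with dye at RT; normalized to 0.29 uM artemisinin and vehicle.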

[2] = qHTS for Inhibitors of Plasmodium falciparum (7G8) proliferation (AID 504316); further: nearly all actives have a fitted effect of over 65% in size
Method in brief: (§1)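 Parasite growth measured as SYBR Green DNA fluorescence (ex 485, em 535 nm) after overnight lysis following 72 h culture at 37 °C, 0.3% parasitemia, 2.5% hematocrit. Values normalized against DMSO and 0.29 uM artemisinin controls, with plate-stack correction.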

[3] = qHTS for Inhibitors of Plasmodium falciparum (HB3) proliferation (AID 504318); further: nearly all actives have a fitted effect of over 60% in size
Method in brief: as §1

[4] = molecular target: Cytochrome P450 1A2 (Homo sapiens) (UniProt P05177); assay: p450-cyp1a2 (AID 410; calls by dose curve; further: potency means the concentration at half of the fitted maximal effect)
Cytochrome P450 1A2 (Homo sapiens), sequence (P05177 whole entry, looked up): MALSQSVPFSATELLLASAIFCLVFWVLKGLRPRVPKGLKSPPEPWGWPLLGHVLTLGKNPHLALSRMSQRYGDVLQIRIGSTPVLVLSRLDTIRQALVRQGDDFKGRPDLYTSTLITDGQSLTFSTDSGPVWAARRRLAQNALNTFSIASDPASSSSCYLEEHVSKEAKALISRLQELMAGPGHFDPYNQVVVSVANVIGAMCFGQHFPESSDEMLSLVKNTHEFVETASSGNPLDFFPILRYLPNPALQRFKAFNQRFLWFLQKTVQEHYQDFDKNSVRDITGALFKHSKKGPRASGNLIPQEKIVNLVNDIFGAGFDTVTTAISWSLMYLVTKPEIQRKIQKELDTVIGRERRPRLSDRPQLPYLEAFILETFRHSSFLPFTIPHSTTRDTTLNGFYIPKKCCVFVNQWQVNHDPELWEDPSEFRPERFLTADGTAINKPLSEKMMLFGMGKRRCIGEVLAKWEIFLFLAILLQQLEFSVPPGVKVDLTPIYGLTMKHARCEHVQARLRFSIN
Method in brief: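 Read-out is luminescence from luciferin produced by CYP1A2 demethylation of Luciferin-ME (100uM, at Km). Detection reagent stopped the 60 min NADPH-dependent reaction; signals were normalized to 57 uM furafylline.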

[5] = molecular target: Glucocorticoid receptor (Homo sapiens) (UniProt P04150); assay: GR-GFP Redistribution (AID 450;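 active means compounds whose dose series gives a full or clear partial fitted curve of increased nuclear translocation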; further: potency means the concentration at half of the fitted maximal effect); conditions: U2OS GR-GFP nuclear translocation, laser cytometry, 2 h
Glucocorticoid receptor (Homo sapiens), sequence (P04150 whole entry, looked up, the tested form may be a part): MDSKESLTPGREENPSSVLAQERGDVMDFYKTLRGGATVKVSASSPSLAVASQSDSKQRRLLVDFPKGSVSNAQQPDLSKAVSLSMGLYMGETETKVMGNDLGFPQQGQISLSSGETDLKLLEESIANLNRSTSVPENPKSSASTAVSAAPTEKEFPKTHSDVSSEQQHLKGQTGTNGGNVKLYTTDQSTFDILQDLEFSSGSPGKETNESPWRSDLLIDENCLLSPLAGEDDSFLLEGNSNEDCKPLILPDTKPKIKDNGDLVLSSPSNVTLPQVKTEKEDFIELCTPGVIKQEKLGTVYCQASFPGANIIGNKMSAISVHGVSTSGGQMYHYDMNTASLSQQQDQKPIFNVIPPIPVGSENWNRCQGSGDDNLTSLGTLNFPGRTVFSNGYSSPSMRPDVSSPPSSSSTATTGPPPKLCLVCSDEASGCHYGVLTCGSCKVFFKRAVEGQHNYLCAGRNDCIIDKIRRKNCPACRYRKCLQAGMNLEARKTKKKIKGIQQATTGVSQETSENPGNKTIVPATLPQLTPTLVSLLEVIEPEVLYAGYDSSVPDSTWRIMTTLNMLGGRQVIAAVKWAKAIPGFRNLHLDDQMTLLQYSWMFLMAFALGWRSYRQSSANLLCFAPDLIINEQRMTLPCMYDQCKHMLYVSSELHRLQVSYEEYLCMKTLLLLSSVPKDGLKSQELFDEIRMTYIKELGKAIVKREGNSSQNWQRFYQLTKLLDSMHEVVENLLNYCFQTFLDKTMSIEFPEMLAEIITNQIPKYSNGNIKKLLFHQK

[6] = molecular target: Glucocorticoid receptor (Homo sapiens) (UniProt P04150); assay: GR-EFC Redistribution (AID 451; calls by dose curve; further: potency means the concentration at half of the fitted maximal effect); conditions: CHO-K1 GR-EFC translocation, beta-gal luminescence, 2 h
Method in brief: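 CHO-K1 cells stably expressing nuclear-localized β-gal enzyme acceptor and GR fused C-terminally to the enzyme donor fragment; ligand-driven nuclear translocation restores β-gal by complementation. Compounds titrated up to 46 uM final, 2 h at 37 °C; luminescence read.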

[7] = molecular target: Mitogen-activated protein kinase 10 (Mus musculus) (UniProt Q61831); assay: JNK3 AlphaScreen Assay (AID 530; active means well fitted curve in either direction with a large enough effect, not every such curve was filed as active;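 further: kinase came from lysate of stimulated human HepG2 cells; signal reports phosphorylation of biotinylated GST-cJun 1-79 at Ser73 with 10 µM ATP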)
Method in brief: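 Biotinylated GST-cJun(1-79) served as substrate for JNK3 in HepG2 lysates stimulated with IL-1beta and TNF-alpha. ATP was 10 uM final, pH 7.6. Ser73 phosphorylation was quantified by AlphaScreen (680 nm excitation).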

[8] = molecular target: Cytochrome P450 3A4 (Homo sapiens) (UniProt P08684); assay: qHTS Assay for Inhibitors and Substrates of Cytochrome P450 3A4 (AID 884); further: nearly all actives have a fitted effect of over 50% in size
Cytochrome P450 3A4 (Homo sapiens), sequence (P08684 whole entry, looked up): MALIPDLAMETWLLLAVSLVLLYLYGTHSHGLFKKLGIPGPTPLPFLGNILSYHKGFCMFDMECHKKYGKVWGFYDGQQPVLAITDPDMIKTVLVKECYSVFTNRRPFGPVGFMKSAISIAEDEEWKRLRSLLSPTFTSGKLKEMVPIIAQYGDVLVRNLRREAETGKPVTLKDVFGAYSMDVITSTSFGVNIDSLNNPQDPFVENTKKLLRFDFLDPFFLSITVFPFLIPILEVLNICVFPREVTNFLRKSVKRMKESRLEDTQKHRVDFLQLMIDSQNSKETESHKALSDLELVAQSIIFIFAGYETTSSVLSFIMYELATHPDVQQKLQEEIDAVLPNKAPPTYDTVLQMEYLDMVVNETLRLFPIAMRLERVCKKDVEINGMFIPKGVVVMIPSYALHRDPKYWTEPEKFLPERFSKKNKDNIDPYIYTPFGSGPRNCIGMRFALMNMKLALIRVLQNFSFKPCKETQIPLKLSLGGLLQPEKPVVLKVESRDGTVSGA
Method in brief: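 Luminescent readout of luciferin produced by CYP3A4 (20 nM) dealkylation of Luciferin-PPXE, 25 uM (its KM). NADPH-driven reaction ran 60 min at RT after 10 min compound preincubation; data scaled to 57 uM ketoconazole as 100% inhibition.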

[9] = molecular target: Cytochrome P450 3A4 (Homo sapiens) (UniProt P08684); assay: qHTS Assay for Activators of Cytochrome P450 3A4 (AID 885); further: potency means the concentration at half of the fitted maximal effect; nearly all actives have a fitted effect of over 65% in size
Method in brief: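 Activators are scored by enhanced luminescence from CYP3A4 conversion of luciferin-PPXE (25uM, equal to KM) to luciferin, after 60 min at RT with an NADPH-regenerating system.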

[10] = molecular target: Cytochrome P450 2D6 (Homo sapiens) (UniProt P10635); assay: qHTS Assay for Inhibitors and Substrates of Cytochrome P450 2D6 (AID 891); further: potency means the concentration at half of the fitted maximal effect; nearly all actives have a fitted effect of over 60% in size
Cytochrome P450 2D6 (Homo sapiens), sequence (P10635 whole entry, looked up): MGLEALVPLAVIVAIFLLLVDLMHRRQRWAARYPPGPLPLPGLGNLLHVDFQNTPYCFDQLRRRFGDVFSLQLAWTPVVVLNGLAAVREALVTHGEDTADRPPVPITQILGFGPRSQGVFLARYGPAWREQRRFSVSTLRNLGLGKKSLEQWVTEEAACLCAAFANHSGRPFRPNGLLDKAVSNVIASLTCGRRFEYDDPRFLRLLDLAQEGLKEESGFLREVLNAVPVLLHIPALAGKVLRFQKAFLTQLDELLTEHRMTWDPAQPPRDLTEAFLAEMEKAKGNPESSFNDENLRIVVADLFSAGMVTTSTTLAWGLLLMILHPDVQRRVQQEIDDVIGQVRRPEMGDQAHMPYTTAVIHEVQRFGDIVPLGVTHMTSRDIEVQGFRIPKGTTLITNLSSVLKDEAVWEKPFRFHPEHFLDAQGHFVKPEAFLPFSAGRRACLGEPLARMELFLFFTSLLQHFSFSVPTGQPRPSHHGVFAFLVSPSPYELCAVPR
Method in brief: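 Luminescent read-out of luciferin formed by 5 nM human CYP2D6 demethylating 30 uM Luciferin-ME EGE (Km level) over 60 min at room temperature after NADPH regeneration addition. Data normalized to full inhibition by 1.43 uM quinidine.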

[11] = molecular target: DNA dC->dU-editing enzyme APOBEC-3G (Homo sapiens) (UniProt Q9HC16); assay: qHTS for inhibitors of Vif-A3G interactions: Validation (AID 588379)
DNA dC->dU-editing enzyme APOBEC-3G (Homo sapiens), sequence (Q9HC16 whole entry, looked up): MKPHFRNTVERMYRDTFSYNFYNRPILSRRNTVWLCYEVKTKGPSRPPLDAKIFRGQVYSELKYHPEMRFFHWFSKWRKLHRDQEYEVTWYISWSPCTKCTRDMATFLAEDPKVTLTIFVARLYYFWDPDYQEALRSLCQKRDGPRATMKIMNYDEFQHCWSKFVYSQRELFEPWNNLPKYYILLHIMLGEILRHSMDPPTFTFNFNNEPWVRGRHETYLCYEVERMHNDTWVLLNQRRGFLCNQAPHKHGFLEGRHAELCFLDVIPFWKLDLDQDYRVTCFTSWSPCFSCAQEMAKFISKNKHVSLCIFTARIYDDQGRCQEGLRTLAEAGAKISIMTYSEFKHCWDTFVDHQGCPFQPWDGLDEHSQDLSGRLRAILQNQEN
Method in brief: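 Yellow fluorescence (Ex 488, Em 500-530) of Vif-coexpressing HeLa A3G-eYFP cells, scanned by Acumen cytometer, reports blocked A3G degradation. Cells plated at 700/well overnight at 37 deg C before compound addition, then a further overnight compound incubation at 37 deg C.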

[12] = Primary qHTS for small molecule stabilizers of the endoplasmic reticulum resident proteome: Secreted ER Calcium Modulated Protein (SERCaMP) assay (AID 1508630)
Method in brief: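 The SH-SY5Y reporter protocol was run at 3 concentrations up to 38.3 uM (primary) or 11 concentrations (follow-up): 16 h compound, 100 nM thapsigargin for 4 h, then extracellular luciferase luminescence.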

[13] = qHTS profiling of the MIPE4 collection as inhibitors of Plasmodium falciparum (3D7) proliferation (AID 743344; call rule not given here); conditions: P. falciparum 3D7 in erythrocytes, SYBR Green DNA fluorescence, 72 h; at 28.5 µM (top of the series) unless noted
Method in brief: (§2)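 Parasite DNA was quantified by SYBR Green I fluorescence (ex 485, em 535 nm) after overnight lysis in saponin/Triton buffer at room temperature. Cultures at 0.3% parasitemia and 2.5% hematocrit were first exposed to compound for 72 h at 37 C; signals were normalised to artemisinin (0.29 uM) and vehicle wells.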

[14] = qHTS profiling of the MIPE4 collection as inhibitors of Plasmodium falciparum (DD2) proliferation (AID 743345; call rule not given here); conditions: P. falciparum Dd2 in erythrocytes, SYBR Green DNA, 72 h; at 28.5 µM (top of the series) unless noted
Method in brief: as §2

[15] = qHTS profiling of the MIPE4 collection as inhibitors of Plasmodium falciparum (DD2) proliferation (Rep 2) (AID 743346; call rule not given here); conditions: P. falciparum Dd2 in erythrocytes, SYBR Green DNA, 72 h; at 28.5 µM (top of the series) unless noted
Method in brief: as §2

[16] = qHTS profiling of the MIPE4 collection as inhibitors of Plasmodium falciparum (HB3) proliferation (AID 743347; call rule not given here); conditions: P. falciparum HB3 in erythrocytes, SYBR Green DNA, 72 h; at 28.5 µM (top of the series) unless noted
Method in brief: as §2

[17] = molecular target: Lysosomal alpha-glucosidase (Homo sapiens) (UniProt P10253); assay: Confirmation of Inhibitors and Activators of Purified Human alpha-Glucosidase (AID 2115; active means well fitted curve in either direction with a large enough effect)
Method in brief: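 Fluorogenic 4-MU-substrate hydrolysis (400 uM substrate, 4 nM human enzyme) over 20 min at room temperature, pH 5.0 citrate buffer plus 0.005% Tween-20; NaOH/glycine stop, then ex 365/em 440 nm read. Titration up to 77 uM; Hill-equation AC50, normalized to no-enzyme and full-activity controls.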

With `COC(=O)C1=C2CCO[C@H]2[C@@H]2[C@@H](C)[C@H](OC)c3ccccc3[C@@H]12` the outcome [1] was “inactive”, the outcome [2] was “inactive” and the Potency [3] was “inactive”.

With `COC(=O)C1=NN=C(C(=O)OC)[C@@]2(C)c3ccccc3NC12` (stereo partly drawn) the outcome [1] was “inactive”, the outcome [2] was “inactive” and the Potency [3] was “inactive”.

In the case of `COC(=O)C1c2c(n(C)c3ccccc23)[C@H]2[C@@H](C)[C@H](OC)c3ccccc3[C@@H]12` (stereo partly drawn), the outcome [2] is reported as “inactive”.

With `COC(=O)[C@]12C[C@@H]3CCN(C(=O)N[C@@H]1c1ccccc1)[C@@]32C` the outcome [1] was “inactive”, the outcome [2] was “inactive” and the Potency [3] was “inactive”.

In the case of `COC(=O)[C@@]1(C=C2c3ccc(F)cc3[C@@H](OC)[C@@H]2C)[C@@H]2Oc3ccccc3[C@@H]21`, the outcome [1] is reported as “inactive”.

In the case of `C=C1[C@@H]2CCN3C(=O)N[C@@H](c4ccccc4)[C@@]1(C(=O)OCC)C23` (stereo partly drawn), the outcome [1] is reported as “inactive”, the outcome [2] is reported as “inactive” and the Potency [3] is reported as “inactive”.

For `c1ccc(CCCCN2CCC(c3ccccc3)CC2)cc1`, the Potency [4] was 15.8 µM (active), the Potency [5] was > 46 µM (inactive) and the Potency [6] was > 46 µM (inactive). For the same molecule, the outcome [7] was “inactive”, the Potency [8] was “inactive” and the Potency [9] was 31.6 µM (active). The Potency [10] was 39.8 nM (active), the Potency [11] was “inactive” and the Potency [12] was “inactive”.

With `COC(=O)C1(C)C2CC(C)C(c3ccccc32)N1C(=O)C(F)(F)F` (stereo not drawn) the outcome [1] was “inactive”, the outcome [2] was “inactive” and the Potency [3] was “inactive”.

With `CCOC(=O)[C@]12C[C@@H]3OCCN(C(=O)N[C@@H]1c1ccccc1)[C@@H]32` the outcome [1] was “inactive”, the outcome [2] was “inactive” and the Potency [3] was “inactive”.

For `COC(=O)[C@@]1(C=C[C@@H](C)[C@H](OC)c2ccccc2Br)[C@@H]2Oc3ccccc3[C@@H]21`, the outcome [1] was “inactive”, the outcome [2] was “inactive” and the Potency [3] was “inactive”.

In the case of `COC(=O)C1=C2CCO[C@@H]2[C@H]2[C@@H](C)[C@H](OC)c3ccccc3[C@H]12`, the outcome [1] is reported as “inactive”, the outcome [2] is reported as “inactive” and the Potency [3] is reported as “inactive”.

In the case of `CCC[C@]12CCN3C(=O)N[C@@H](c4ccccc4)[C@](C(=O)OCC)(C1)[C@H]32`, the outcome [1] is reported as “inactive”, the outcome [2] is reported as “inactive” and the Potency [3] is reported as “inactive”.

In the case of `COC(=O)C12CC3=CCC4C(=O)N(c5ccccc5)C(=O)C4C3Cc3ccccc3[C@H]1CNC2=O` (stereo partly drawn), the Potency [3] is reported as “inactive”.

In the case of `CCOC(=O)[C@@]12C3[C@@H](CCN3C(=O)N[C@@H]1c1ccccc1)[C@@H]2C` (stereo partly drawn), the outcome [1] is reported as “inactive”, the outcome [2] is reported as “inactive” and the Potency [3] is reported as “inactive”.

For `CO[C@@H]1c2ccccc2[C@H]2C(C(=O)O)c3c(n(C)c4ccccc34)[C@H]2[C@H]1C` (stereo partly drawn), the outcome [1] was “inactive” and the outcome [2] was “inactive”.

Work on `O=C1CC[C@@]2(O)[C@H]3Cc4ccc(O)c5c4C2(CCN3CC2CC2)[C@H]1O5` yielded a parasite growth, % of DMSO control [13] of 101%, a parasite growth remaining, % of DMSO control (lower = more inhibition) [14] of 82% and a parasite growth, % of control (lower = inhibition) [15] of 59.1%. The growth, % of control [16] was 94.1% and the Potency [12] was “inactive”.

In the case of `COC(=O)C1C2CC(C)C(c3ccccc32)N1C(=O)C(F)(F)F` (stereo not drawn), the outcome [1] is reported as “inactive”, the outcome [2] is reported as “inactive” and the Potency [3] is reported as “inactive”.

For `O[C@H]1[C@H](O)[C@@H](O)CN2CC[C@H](O)[C@H]12`, the outcome [17] was “inactive”.

For `CCOC(=O)[C@@]12[C@@H]3[C@@H](CCN3C(=O)N[C@H]1c1ccccc1)C2(C)C`, the outcome [1] was “inactive”, the outcome [2] was “inactive” and the Potency [3] was “inactive”.

With `CC(=O)[C@]12[C@H](c3ccccc3)[C@@H]3CCN(C(=O)N[C@H]1c1ccccc1)[C@@]32C` the outcome [1] was “inactive” and the Potency [3] was “inactive”.

Reference: PubChem BioAssay (NCATS)
